Reference: PubChem BioAssay AID2275 (Broad Institute, 2010)
About 190 (0.63%) of roughly 30,000 compounds were called active. Only a selection was taken, and actives are over-represented in it overall. Unmarked numbers belong to inactive results. Cut-off read from the data, not from the text of the source: active = viability loss activity score above about 50%; inconclusive = no clear call, values can overlap the other calls; inactive = below about 35%.

Experiment: BJeLR cell viability loss, primary screen, luminescence, CellTiterGlo ATP (AID 2275);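 note: higher score means fewer live cells and less ATP luminescence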
Details: BJeLR fibroblasts viability, 48 h, active compounds read high, HRASV12, hTERT and SV40 LT/ST transformed, concentration not given here

Compound	viability loss activity score
COc1cc2c(cc1OC)C1CN3CCc4cc(OC)c(OC)cc4C3CN1CC2 (centres undefined)	18.2%
C[C@@H]1CN([C@H](C)CO)C(=O)c2cc(NS(=O)(=O)c3cccs3)ccc2O[C@@H]1CN(C)Cc1ccc(C(F)(F)F)cc1	0.614%
CC(=O)NN1C(=O)c2ccccc2NC1c1ccccc1 (centres undefined)	-1.21%
CCC(Sc1nc2ccsc2c(=O)n1Cc1ccccn1)C(=O)Nc1cccc(OC)c1 (centres undefined)	-2.12%
Cc1ccc(S(=O)(=O)Nc2ccc3c(c2)C(=O)N([C@@H](C)CO)C[C@@H](C)[C@@H](CN(C)S(=O)(=O)c2ccc(C)cc2)O3)cc1	3.23%
Cc1ccc2oc(=O)c3cc(C(=O)NC4CCCC4)sc3c2c1	4.55%
CC1(C)Cc2c(cnn2-c2ccc(F)cc2)-c2nc3ccccc3nc21	-0.68%
O=C1CC(c2ccc(F)cc2)CC(O)=C1C=NCCN1CCN(C(=S)Nc2ccccc2)CC1 (centres undefined)	8.57%
CSc1cccc(NC(=O)CSc2nncn3c2cc2sccc23)c1	-1.6%
Cc1cc(Sc2nnc(C)s2)c2ccccc2n1	34.4%
Cc1cc(-c2nc(C)c(-c3nnc(SCC(=O)Nc4ccccc4)n3C)s2)no1	-2.45%
CCOc1cc(CNc2ccc(OC)cc2)ccc1OCC(=O)NC(C)(C)C	-0.358%
O=C1C2=C(Nc3ccccc3S(=O)(=O)C2c2ccc(Cl)cc2)c2ccccc21 (centres undefined)	0.962%
Cc1cccc(C(=O)Nc2ccc(NC(=O)c3ccco3)cc2)c1	0.303%
COc1ccc(Cn2c(=O)oc3ccccc32)cc1	-1.69%
O=C(CSc1ccc(Cl)cc1)N1CCc2ccccc21	8.93%
O=C(NC1CCCCC1)C1CCC(CNS(=O)(=O)c2ccccc2)CC1 (centres undefined)	6.1%
O=c1cc(N2CCN(c3ccccc3)CC2)[nH]c(=O)n1-c1ccc(Cl)cc1	2.58%
C[C@H](CO)N1C[C@H](C)[C@H](CN(C)S(=O)(=O)c2cccs2)Oc2c(NC(=O)Nc3ccc4c(c3)OCO4)cccc2C1=O	1.64%
CCCN(C(=O)CCc1nc(-c2ccccc2F)no1)c1ccccc1C	14.3%
Cc1ccc(S(=O)(=O)N(C)C[C@@H]2Oc3ccc(NS(=O)(=O)c4cccs4)cc3C(=O)N([C@@H](C)CO)C[C@H]2C)cc1	-3.75%
C=CCSc1nnc2n1CCCN2C(=O)Nc1cccc(Cl)c1	-3.59%
O=C(Nc1ccccc1C(=O)O)c1ccc(CN2CCOCC2)cc1	8.6%
O=C1c2ccccc2C(=O)N1CCCC(=O)n1ccc2ccccc21	-4.38%
